SIRT5 inh – sirtuin-5 (human) deacylase inhibition; Q9NXA8; AID 652115; hit rate 1.1% among 330,000; Purified SirT5, succinyl-peptide AMC, trypsin-coupled fluorescence; inhibition, % at 15 µM; in the data active means inhibition above about 15%
Target sequence (Q9NXA8 whole entry, looked up): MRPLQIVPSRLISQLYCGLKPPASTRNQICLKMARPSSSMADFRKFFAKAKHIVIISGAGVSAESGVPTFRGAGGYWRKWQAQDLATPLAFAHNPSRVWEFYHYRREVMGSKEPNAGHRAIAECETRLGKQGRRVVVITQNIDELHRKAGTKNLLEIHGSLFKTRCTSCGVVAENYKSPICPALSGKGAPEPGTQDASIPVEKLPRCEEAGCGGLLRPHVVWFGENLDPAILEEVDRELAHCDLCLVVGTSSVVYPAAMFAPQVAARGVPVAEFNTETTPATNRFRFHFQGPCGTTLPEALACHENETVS
ARNT TACC3 PPI – disruptors of human ARNT/TACC3 interaction; AlphaScreen His-ARNT PAS-B/GST-TACC3 binding, luminescence; TACC3 fragment carries E629A point mutation; inhibition, % at 9.99 µM; hit rate 0.66% among 390,000; Q9Y6A5; AID 623870;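 active means mean inhibition of replicates at least 50% and at least half of replicates each reaching 50%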;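 further: 0% = complete ARNT plus TACC3 wells and 100% = ARNT alone without TACC3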
CASP6 VEID inh – blocks human caspase-6 cleavage activity | purified caspase-6, Z-VEID-R110 cleavage fluorescence | inhibition, % at 12.5 µM | hit rate 0.53% among 350,000;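 active means mean inhibition across replicates at least about 35%, with every replicate also reaching that limit, limit read from the data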;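 further: 0% = median of neutral control wells and 100% = no fluorescence left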
Target sequence (P55212 24-179 limits assumed): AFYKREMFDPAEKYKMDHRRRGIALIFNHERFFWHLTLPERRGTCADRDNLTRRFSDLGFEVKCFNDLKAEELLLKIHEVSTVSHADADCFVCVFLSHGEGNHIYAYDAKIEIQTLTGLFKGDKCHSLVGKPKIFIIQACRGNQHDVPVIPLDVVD
Target sequence (P55212 194-293 limits assumed): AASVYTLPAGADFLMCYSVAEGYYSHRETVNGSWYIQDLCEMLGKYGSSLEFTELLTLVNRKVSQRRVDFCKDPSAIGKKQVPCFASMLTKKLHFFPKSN
NSD2 HMT inh – blocks human histone methyltransferase NSD2; inhibition, % at 12.5 µM; NSD2 peptide methylation, AlphaScreen, 120 min; O96028; hit rate 0.54% among 310,000; in the data active means inhibition above about 50%
PfHsp90 set2 – inhibits growth of yeast expressing Plasmodium falciparum Hsp90 | hit rate 0.32% among 310,000 | S. cerevisiae expressing PfHsp90, BacTiter-Glo ATP, 48 h; yeast lacking PDR1 and PDR3 efflux regulators | inhibition, % at 9.4 µM;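 active means every replicate shows inhibition above about 80%, whatever the replicate mean, limit read from the data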;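 further: 0% = DMSO neutral controls and 100% = 20 µM radicicol positive controls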
Active calls of the source: *; x = no result shown; ! = a repeat was not active. In the library only some 2.1% were active in any assay of this set; here they are far more common.

SMILES	SIRT5 inh	ARNT TACC3 PPI	CASP6 VEID inh	NSD2 HMT inh	PfHsp90 set2
Cc1ccc(S(=O)(=O)N(C)C[C@@H]2Oc3c(NS(=O)(=O)c4cccs4)cccc3C(=O)N([C@H](C)CO)C[C@H]2C)cc1	1	-5	3	x	x
N#C/C(=C\c1ccc(O)c(O)c1)C(=O)N1CCCC1	1	2	9	10	-28
COc1cc(/C=C/C(=O)OCC(=O)N2CC(=O)Nc3ccccc32)ccc1O	15*	3	1	0	-18
C[C@H](CO)N1C[C@H](C)[C@H](CN(C)Cc2ccc(C(F)(F)F)cc2)Oc2ccc(NS(=O)(=O)c3cccs3)cc2C1=O	16*	2	0	x	x
C[C@@H]1CN([C@H](C)CO)C(=O)c2cc(NS(=O)(=O)c3ccc(Cl)cc3)ccc2O[C@@H]1CN(C)Cc1ccc(Cl)c(Cl)c1	14	7	x	x	x
Cc1c(C)n(CCN(C)C)c2ccc(C(=O)OCCN(C)C)cc12	-4	4	-50	11	5
C(=N\Nc1nncn1/N=C/c1ccco1)/c1ccco1	1	64*	-1	-27	-7
CC1(C)CCC(=NNC(N)=S)CC1	x	21*	3	-1	-21
O=C(O)CSCc1cn2cc(Cl)ccc2n1	x	-6	x	-1	6
COc1cccc(CNc2ccccn2)c1O	-1	0	0	2	4
O=S(=O)(c1ccc(F)cc1)N1CCCCN2[C@H](C1)[C@@H](c1ccc(-c3ccccc3F)cc1)[C@@H]2CO	14	2	-2	x	x
Oc1[nH]c2ccc(Br)cc2c1N=NC(=S)N1CCOCC1	-2	66*	-3	x	-115
C[C@@H]1CN([C@H](C)CO)C(=O)c2cc(NC(=O)NC3CCCCC3)ccc2O[C@@H](C)CCCCO[C@H]1CN(C)S(=O)(=O)c1ccc(Cl)cc1	15*	10	-1	x	x
O=C(c1cnccn1)N1CC(=O)N2[C@H](CO)[C@H](c3ccc(C#CC4CCCCC4)cc3)[C@@H]2C1	6	x	-1	x	x
CC=Cc1ccc2n(c1=O)C[C@H]1[C@H](CO)[C@@H](C(=O)NCc3ccccc3)N(Cc3cncnc3)[C@@H]21 (mixture of isomers)	1	-4	0	x	x
Cc1ccc(/C=C/C(=O)Nc2nn[nH]n2)o1	0	61*	19	-1	17
OC[C@H]1[C@H](c2ccc(C#Cc3ccccc3)cc2)[C@H]2CN(Cc3cncnc3)CCCCN21	-3	19	1	x	x
C[C@H](NC(=O)C[C@H]1CC[C@@H]2[C@H](COC[C@H](O)CN2C)O1)c1ccccc1	2	2	-3	x	x
O=C(CN1CCOCC1)N1CC[C@@H]2[C@H](CO)Nc3ccc(-c4ccccc4)cc3[C@@H]21	-1	-9	-1	x	x
CCC(=O)Nc1ccc2c(c1)C(=O)N(C)C[C@@H](OC)[C@H](C)CN(CC1CCCCC1)[C@@H](C)CO2	22*	-1	x	x	x
CCC(=O)N[C@@H]1C=C[C@H](CC(=O)NCc2cc(F)cc(F)c2)O[C@H]1CO	3	-15	1	x	x
COc1ccc(S(=O)(=O)Nc2ccc3c(c2)C(=O)N([C@H](C)CO)C[C@@H](C)[C@H](CN(C)S(=O)(=O)c2ccccc2)OCCCC[C@H](C)O3)cc1	25*	x	-2	x	x
COC(=O)C[C@H]1CC[C@@H]2[C@H](COC[C@H](O)CN2C(=O)Nc2cccc(F)c2)O1	0	-7	0	x	x
O=C1OC(c2ccccc2)(c2cc(Br)c(O)c(Br)c2)c2ccccc21 (stereo unspecified)	x	-21	3	38	115*
O=C(NCc1ccccn1)c1ccc(CS(=O)(=O)Cc2ccc(Cl)cc2)o1	x	13	x	0	-6
SMILES	SIRT5 inh	ARNT TACC3 PPI	CASP6 VEID inh	NSD2 HMT inh	PfHsp90 set2
C[C@@H]1CN([C@@H](C)CO)C(=O)c2cc(N(C)C)ccc2O[C@H]1CN(C)C(=O)Nc1ccc(F)cc1	3	3	0	x	x
CC(C)CC#Cc1ccc2c(c1)O[C@H](CN(C)C(=O)C1CCCCC1)[C@@H](C)CN([C@H](C)CO)S2(=O)=O	21*	14	0	x	x
NNc1cc([N+](=O)[O-])cc2c1C(=O)N(Cc1ccccc1)S2=O (stereo unspecified)	0	4	7	44	2
Cc1ccc2occ(/C=N/NC(=O)[C@@H](N)Cc3ccccc3)c(=O)c2c1	x	-20	2	2	1
Nc1ccc(CCn2ccnc2)cc1	-3	63*	-111	1	5
C[C@H]1CN([C@@H](C)CO)S(=O)(=O)c2ccc(C#CC(C)(C)O)cc2O[C@@H]1CN(C)Cc1ccc(F)cc1	16*	2	2	x	x
CCN(Cc1ccccc1)S(=O)(=O)CCNC(=O)c1ccccc1	-2	-7	-4	-2	-27
C[C@@H]1CCCCO[C@@H](CN(C)C(=O)Nc2ccc(C(F)(F)F)cc2)[C@@H](C)CN([C@H](C)CO)C(=O)c2cc(NC(=O)Nc3ccc(C(F)(F)F)cc3)ccc2O1	x	-28	x	x	x
CC(C)c1ccc(N2C(=O)CSC23C(=O)N2CCCc4cccc3c42)cc1 (stereo unspecified)	18*	-1	-2	-3	x
Cc1noc(C)c1NC(=O)N(C)C[C@H]1Oc2cc(C#CCC3CCCC3)ccc2S(=O)(=O)N([C@@H](C)CO)C[C@H]1C	13	4	1	x	x
C[C@H](CO)N1C[C@H](C)[C@H](CN(C)C(=O)Nc2ccc(C(F)(F)F)cc2)OCCCC[C@H](C)Oc2ccc(NS(=O)(=O)c3ccc(F)cc3)cc2C1=O	0	-6	1	x	x
O=C(COC(=O)c1c2c(nc3ccccc13)/C(=C\c1ccco1)CC2)NC1CCCC1	-6	x	43*	34	x
NC(N)=N/N=C/c1cc([N+](=O)[O-])ccc1O	x	7	x	-1	-5
COC(=O)C[C@H]1C[C@H]2c3cc(NS(=O)(=O)c4ccccc4)ccc3O[C@H]2[C@@H](CO)O1	x	-7	x	x	x
O=S(=O)(c1ccc(N=C2NN=C(c3cc(F)ccc3F)CS2)cc1)N1CCOCC1	27*	13	x	x	-58
O=S(=O)(c1ccc(F)cc1)N1CCCCN2[C@H](CO)[C@@H](c3ccc(C#CC4CCCC4)cc3)[C@@H]2C1	18*	2	1	x	x
CN(C)C(=O)c1cccc(-c2ccc(C3[C@@H]4CN(C(=O)c5ccccn5)C[C@H]3N4)cc2)c1 (stereo partly specified)	22*!	x	2	x	x
CCN(CC(=O)Nc1c(F)cccc1F)C(=O)c1ccc2c(=O)n3c(nc2c1)CCC3	-1	1	-2	-2	x
CCOc1ccc(NCc2cc3c(C(C)(C)C)nn(-c4ccccc4)c3[nH]c2=O)cc1	-1	4	-2	2	103*
N#C/C(=C\c1ccc(O)c(O)c1)C(=O)c1ccc(O)c(O)c1	11	16	72*	x	10
Cc1ccccc1NC(=S)NCc1ccco1	x	3	x	2	13
COc1ccc(CN(C)C[C@H]2OCCCC[C@H](C)Oc3ccc(NC(=O)c4ccncc4)cc3C(=O)N([C@@H](C)CO)C[C@@H]2C)cc1	0	1	-2	x	x
C[C@H]1CN([C@@H](C)CO)C(=O)c2cc(NC(=O)CCCCCC(=O)Nc3ccccc3N)ccc2O[C@H]1CN(C)C(=O)Nc1ccc(F)cc1	4	x	-1	x	x
Cc1ccc(S(=O)(=O)N2C[C@@H]3CCCC[C@@H]3[C@@H](C)[C@H]2c2cn(Cc3ccccc3)c3ncccc23)cc1	22*	1	-2	x	18
O=C(C[C@H]1C=C[C@@H](NS(=O)(=O)c2ccccc2)[C@@H](CO)O1)N1CCN(c2ccccc2)CC1	4	x	1	x	x
